High-throughput results from PubChem BioAssay.
Compounds with a hit are over-represented: about 27% of the library has one in this group of screens.
sEH inh – blocks human soluble epoxide hydrolase activity | inhibition, % at 2 µM | 91,000 compounds, 0.34% hits | P34913 | recombinant human sEH enzymatic activity assay; in the data active means inhibition above about 80%
CYP2C9 inh – blocks human cytochrome P450 2C9 | inhibition, % at 5 µM | 96,000 compounds, 20% hits | P11712 | CYP2C9 Supersomes, luciferin-H conversion, luminescence;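 active means blocking of liver enzyme CYP2C9 beyond about 50% at 5 µM, limit read from the data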
Target sequence (P11712 whole entry, looked up): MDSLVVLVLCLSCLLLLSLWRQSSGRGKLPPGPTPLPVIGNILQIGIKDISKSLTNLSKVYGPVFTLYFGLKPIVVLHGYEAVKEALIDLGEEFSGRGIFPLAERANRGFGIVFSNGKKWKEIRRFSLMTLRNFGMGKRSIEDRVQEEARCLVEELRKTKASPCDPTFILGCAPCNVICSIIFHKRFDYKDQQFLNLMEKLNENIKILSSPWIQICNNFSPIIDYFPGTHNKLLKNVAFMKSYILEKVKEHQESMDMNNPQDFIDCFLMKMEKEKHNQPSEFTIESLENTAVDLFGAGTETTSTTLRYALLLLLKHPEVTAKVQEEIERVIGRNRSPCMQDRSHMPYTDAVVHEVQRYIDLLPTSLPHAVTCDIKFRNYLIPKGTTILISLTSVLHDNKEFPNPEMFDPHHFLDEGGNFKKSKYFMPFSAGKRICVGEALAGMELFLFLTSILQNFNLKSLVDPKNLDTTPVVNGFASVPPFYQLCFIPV
CYP2C9 activ – activators of human CYP2C9; P11712; recombinant CYP2C9, luciferin-H conversion, luminescence; stronger effect = higher value; factor 1 = untreated enzyme, 0 = blocked; activation factor at 5 µM; 96,000 compounds, 1.4% hits; AID 1024;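 active means activation factor of 2 or more for CYP2C9 at a 5 µM dose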;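 further: 0 = sulfaphenazole-blocked wells and 1 = vehicle-only wells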
CYP2C19 activ – cytochrome P450 2C19 (human) activation. P33261. recombinant CYP2C19, luciferin-H EGE luminescence; stronger effect = higher value; 0 = fully inhibited enzyme, 1 = untreated enzyme. activation factor at 5 µM. 96,000 tested, under 10 active;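 active means activation factor of at least 2 at 5 µM in the primary screen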;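 further: 0 = wells with 2.5 mM tranylcypromine and 1 = vehicle-only wells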
sEH activator – increases human soluble epoxide hydrolase activity; P34913; purified human sEH enzymatic activity, activator screen; activation, % at 2 µM; 91,000 compounds, 0.04% hits; AID 717; in the data active means activation above about 37%
CYP2C19 inh – inhibitors of human CYP2C19 | AID 778 | inhibition, % at 5 µM | 96,000 compounds, 21% hits | CYP2C19 Supersomes, luciferin-H EGE luminescence, 30 min | P33261;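 active means CYP2C19 inhibition above a set limit at 5 µM in the primary screen, cut at about 50% in these data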;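 further: plate controls were negative control wells for no effect and 2.5 mM tranylcypromine positive control for full effect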
* = called active by the depositor; x = not tested or not shown.

SMILES	sEH inh	CYP2C9 inh	CYP2C9 activ	CYP2C19 activ	sEH activator	CYP2C19 inh
CCOc1ccccc1Nc1nc(-c2sc(NC(=O)c3ccco3)nc2C)cs1	11	59*	0.4	1	-10	4
COc1ccc(/C=C/C(=O)NCC(=O)N/N=C/c2cc(Br)ccc2OCc2ccccc2)cc1	-2	77*	0.2	1.1	2	-15
CC1CC(C)CN(c2ncc3c(n2)CC(c2ccc(Cl)cc2)CC3=O)C1 (stereo not given)	-7	78*	0.2	0.6	8	43
O=C(c1ccc(Cl)cc1Cl)N1CCC(c2nc3c(nnn3Cc3ccco3)c(=O)[nH]2)CC1	2	59*	0.4	1	-3	4
CCSc1nnc(NC(=O)c2ccccn2)s1	x	22	0.8	0.8	x	22
O=C(Cc1ccccc1)Nc1ccccc1N1CCN(c2ccccc2)CC1	5	14	0.9	0.8	-7	16
Cc1ccccc1NC(=O)Nc1ccccc1Br	9	3	1	0.9	-7	12
Cc1ccccc1/C=c1\s/c(=C\C(=O)C(C)(C)C)[nH]c1=O	15	9	0.9	1	-14	1
O=C(Nc1ccc2c(c1)nc1n2CCN(C2CCCCC2)C1)NC1CCCCC1	89*	30	0.7	0.9	-89	12
Cc1cccc(OCC(=O)OCC(=O)c2c(N)n(C)c(=O)n(C)c2=O)c1C	-17	-7	1.1	1.1	14	-6
CCOC(=O)c1ccc(NC2OC(=O)c3ccccc32)cc1 (stereo not given)	-2	-1	1	0.6	0	37
COc1ccc(CCn2c(C)cc(C(=O)CSc3nnc(N)s3)c2C)cc1	10	x	x	x	-9	x
Oc1ccc(N2CCN(C(c3ccccn3)c3nnnn3C3CCCC3)CC2)cc1 (stereo not given)	-2	x	x	x	7	x
COc1ccc(OC)c(NC(=O)Cc2coc3ccc4ccccc4c23)c1	-7	26	0.7	0	9	96*
C=CCNC(=O)/C(=C\C=C\c1ccccc1)NC(=O)c1ccc(OCCCC)cc1	-11	36	0.6	0.8	10	18
N#Cc1ccc(COc2ccc(CCO)cc2-n2nc3ccccc3n2)cc1	8	89*	0.1	0.5	-8	53*
CCOC(=O)c1cnc(SC)nc1Nc1cccc2ccccc12	-6	x	x	x	7	x
CCCc1c(C(=O)OCC)[nH]c2c1C(=O)CCC2	-2	15	0.8	1	2	-2
CN1CCN(C(=S)Nc2ccccc2Cl)CC1	-22	9	0.9	1	20	3
COc1ccc(CNC(=O)COC(=O)c2cnccn2)cc1	1	21	0.8	0.4	-1	64*
COc1ccc(NC(=O)N2c3ccccc3CC2C)cc1OC (stereo not given)	38	66*	0.3	0.6	-36	44
CCCCN(C)CCCNC(=O)CC1Oc2ccccc2NC1=O (stereo not given)	-14	-10	1.1	1.2	13	-22
CCOC(=O)c1c(C)oc2cc(Br)c(OC(C)C(=O)OCC)cc12 (stereo not given)	0	91*	0.1	0.1	1	94*
CC1C2=C(CCCC2=O)N(c2cccc3ccccc23)C2=C1C(=O)CCC2	-18	x	x	x	18	x
CNC(=O)C1CC(=O)N/C(=N/N=C(\C)c2cccs2)S1 (stereo not given)	-10	18	0.8	0.9	14	7
SMILES	sEH inh	CYP2C9 inh	CYP2C9 activ	CYP2C19 activ	sEH activator	CYP2C19 inh
Cc1cc(C)cc(C(=O)N2CC(=O)Nc3ccccc32)c1	4	36	0.6	0.5	-2	53*
CSc1nc(C)cc(C)c1S(=O)(=O)c1ccccc1C	0	-190	2.9*	0.9	1	12
CC(C)Cc1nnc(NC(=O)CSc2nc(=O)cc(N)n2-c2ccccc2)s1	4	12	0.9	1	-1	3
Cn1c(SCCC(=O)O)nnc1-c1ccncc1	2	x	x	x	2	x
O=C(CSc1nc(N2CCCCC2)nc(N2CCCCC2)n1)NC1CCCCC1	-3	x	x	x	2	x
COc1ccc(OCCCC(=O)NCC(C)C)cc1	19	19	0.8	0.6	-19	42
CC(=O)N1CCN=C1SCc1ccccc1F	x	-6	1.1	0.8	x	22
COCCOC(=O)c1c(C)nc(SCC(=O)Nc2cccc3ccccc23)c(C#N)c1-c1ccco1	-5	94*	0.1	1	4	4
CC(C)NC(=O)CC(c1ccccc1)c1cc(Br)ccc1O (stereo not given)	4	90*	0.1	0	-7	95*
Cc1ccc(CNc2ccc(N3CCOCC3)cc2)s1	2	18	0.8	0.4	-4	65*
Nc1ccc(Sc2cnn(-c3ccccc3)c(=O)c2Cl)cc1	-14	91*	0.1	0	16	99*
CCOC(=O)c1cnc2ccc(Cl)cc2c1NCCN(C)C	6	x	x	x	-3	x
COC(=O)[C@H](C)NC(=O)Nc1cc(Cl)ccc1C	-8	38	0.6	0.5	7	47
CN(C)S(=O)(=O)Oc1cccc(C(=O)Nc2ccc(Cl)cc2)c1	78	68*	0.3	0.6	-78	45
Cc1cccc(NC(=O)c2cc3c(n(-c4ccccc4)c2=O)CCCC3=O)n1	14	50*	0.5	0.8	-13	19
CC1(C)C(=O)OC(c2ccccc2)C2(CCCC2)C1=O (stereo not given)	5	21	0.8	0.1	-5	90*
Cc1c(NC(=O)NCc2ccccc2)c(=O)n(-c2ccccc2)n1C	x	-9	1.1	1.1	x	-8
Cc1cc(O)ccc1Nc1nc(-c2sc(N)nc2C)cs1	4	2	1	1	-4	4
O=C(NCC(F)(F)F)Nc1cccnc1	13	x	x	x	-12	x
Cc1ccccc1NC(=O)CC(O)(C(F)(F)F)C(F)(F)F	-6	27	0.7	0.5	6	47
O=C(NCCc1ccc(Cl)cc1)C1CCC(=O)N1Cc1ccccc1Cl (stereo not given)	7	44	0.6	0.6	-4	36
c1ccc(Cc2nnc3sc(-c4ccc5c(c4)OCCO5)nn23)cc1	-9	76*	0.2	0.4	8	58*
CCCCC(c1nnnn1CCOC)N1CCN(C(=O)c2ccco2)CC1 (stereo not given)	x	55*	0.4	0.2	x	80*
Nc1c(C(=O)NCc2ccc(Cl)cc2)sc2nc3c(c(C(F)(F)F)c12)CCC3	-8	61*	0.4	0.8	6	16
CCOc1ccccc1CNC(=O)CCNC(=O)Cn1ccc2ccccc2c1=O	-2	24	0.8	0.8	3	15
C=CCNC(=O)CN(c1ccc(F)cc1)S(=O)(=O)c1ccc(OC)cc1	-10	64*	0.4	0.1	10	92*
COc1ccc(OC)c(-n2c(SCC(=O)NCc3ccco3)nnc2-c2c[nH]c3ccccc23)c1	-8	66*	0.3	0.6	6	39
CC(=O)N(Cc1c(C)nn(-c2ccccc2)c1Cl)c1ccc(Cl)cc1	9	49	0.5	0.1	-7	90*
Cc1ccccc1NS(=O)(=O)c1ccc(OCC(=O)N2CCCC2)cc1	-6	-23	1.2	1.2	6	-18
Cc1cccc(N2CCN(C(=O)c3cc4c(=O)n(C)c5ccccc5c4n3C)CC2C)c1 (stereo not given)	x	94*	0.1	0	x	99*
